In PubChem BioAssay AID1159580 (chemical genetic matrix, 2015):
Where “and” joins values, the source holds several entries; their conditions need not be identical. Equal values may be shown once. In all, about 5,500 compounds went through this assay and about 2,000 (36%) were called active. Roughly 18% stayed inconclusive and do not appear here. Cut-off read from the data, not from the text of the source: active = normalized growth mostly below about 0.91 (no sharp cut-off); inconclusive = no clear call, values can overlap the other calls; inactive = mostly above about 0.92. The list shows a part of the results.

Assay: chemical genetic growth profiling, strain panel (AID 1159580);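 note: tested at 20 µM; growth read once vehicle control cultures reached saturation at 30 °C; 1 = growth at the plate median or of vehicle wells; lower values mean less growth of the strain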
Conditions: S. cerevisiae deletion strains, growth OD

Measured: normalized growth

COc1cc([C@H]2Oc3cc([C@H]4Oc5cc(O)cc(O)c5C(=O)[C@@H]4O)ccc3O[C@@H]2CO)ccc1O
inactive: locus YAL013W, strain DEP1, hits give low values 1 | locus YAL021C, strain ccr4, hits give low values 0.987 | locus YAL026C, strain drs2, hits give low values 1 | locus YAL030W, strain snc1, hits give low values 1.01 | locus YBL061C, strain skt5, hits give low values 1.01 | locus YBR009C, strain hhf1, hits give low values 1 | locus YBR021W, strain FUR4, hits give low values 1.06 | locus YBR023C, strain chs3, hits give low values 1.01 | locus YBR171W, strain sec66, hits give low values 1.02 | locus YBR229C, strain ROT2, hits give low values 0.991 | locus YBR231C, strain swc5, hits give low values 1.02 | locus YBR279W, strain paf1, hits give low values 1.01 | locus YCL011C, strain gbp2, hits give low values 1 | locus YCL016C, strain dcc1, hits give low values 0.992 | locus YCL029C, strain bik1, hits give low values 0.97 | locus YCL061C, strain MRC1, hits give low values 1.01 | locus YCL069W, strain vba3, hits give low values 1.01 | locus YCR088W, strain abp1, hits give low values 1.01 | locus YDL005C, strain med2, hits give low values 1.01 | locus YDL035C, strain GPR1, hits give low values 0.987 | locus YDL040C, strain nat1, hits give low values 1.01 | locus YDL074C, strain BRE1, hits give low values 0.986 | locus YDL101C, strain DUN1, hits give low values 0.989 | locus YDL134C, strain PPH21, hits give low values 1.01 | locus YDL185W, strain tfp1, hits give low values 0.964 | locus YDL192W, strain arf1, hits give low values 0.97 | locus YDR001C, strain nth1, hits give low values 1.01 | locus YDR069C, strain doa4, hits give low values 0.998 | locus YDR101C, strain arx1, hits give low values 0.976 | locus YDR137W, strain rgp1, hits give low values 0.996 | locus YDR150W, strain NUM1, hits give low values 0.969 | locus YDR159W, strain sac3, hits give low values 0.997 | locus YDR162C, strain NBP2, hits give low values 1.02 | locus YDR195W, strain ref2 1.02 | locus YDR297W, strain sur2, hits give low values 1.02 | locus YDR318W, strain mcm21, hits give low values 0.97 | locus YDR334W, strain swr1, hits give low values 1.01 | locus YDR335W, strain msn5, hits give low values 1 | locus YDR388W, hits give low values 0.984 | locus YDR392W, strain spt3, hits give low values 0.955 | locus YDR502C, strain sam2, hits give low values 0.977 | locus YEL003W, strain gim4, hits give low values 1.01 | locus YEL037C, strain rad23, hits give low values 1.01 | locus YEL061C, strain CIN8 (second series), hits give low values 1.02 | locus YEL061C, strain CIN8, hits give low values 1 | locus YER015W, strain faa2, hits give low values 1 | locus YER016W, strain bim1, hits give low values 1.01 | locus YER110C, hits give low values 0.958 | locus YER111C, strain swi4, hits give low values 1 | locus YER155C, strain BEM2 (second series), hits give low values 1.03 | locus YER155C, strain BEM2, hits give low values 1.02 | locus YER167W, strain BCK2, hits give low values 0.992 | locus YFR010W, strain ubp6, hits give low values 0.995 | locus YGL078C, strain dbp3, hits give low values 0.965 | locus YGL086W, strain mad1, hits give low values 0.975 | locus YGL167C, strain pmr1, hits give low values 1.01 | locus YGL173C, strain kem1, hits give low values 1.01 | locus YGL227W, strain vid30, hits give low values 1.01 | locus YGL240W, strain doc1, hits give low values 1.03 | locus YGL248W, strain PDE1, hits give low values 1.01 | locus YGL253W, strain hxk2, hits give low values 0.989 | locus YGR078C, strain PAC10, hits give low values 0.989 | locus YGR135W, strain pre9, hits give low values 0.987 | locus YGR229C, strain SMI1, hits give low values 1.01 | locus YGR252W, strain gcn5, hits give low values 0.961 | locus YHR013C, strain ard1, hits give low values 1 | locus YHR027C, strain rpn1, hits give low values 1 | locus YHR030C, strain SLT2, hits give low values 0.999 and 1.02 | locus YHR079C, strain IRE1 (second series), hits give low values 0.984 | locus YHR079C, strain IRE1, hits give low values 0.996 | locus YHR094C, strain hxt1, hits give low values 0.971 | locus YHR129C, strain ARP1, hits give low values 1 | locus YHR142W, strain chs7, hits give low values 0.997 | locus YHR200W, strain rpn10, hits give low values 0.959 | locus YIL066C, strain RNR3, hits give low values 0.968 | locus YIL073C, strain SPO22, hits give low values 0.906 | locus YIL125W, strain kgd1, hits give low values 0.987 | locus YIR030C, strain dcg1, hits give low values 0.981 | locus YJL092W, strain hpr5, hits give low values 1.01 | locus YJL095W, strain BCK1 (second series), hits give low values 1.02 | locus YJL095W, strain BCK1, hits give low values 0.998 and 0.981 | locus YJL115W, strain asf1, hits give low values 1.01 | locus YJL129C, strain trk1, hits give low values 1.03 | locus YJL134W, strain LCB3, hits give low values 1 | locus YJL154C, strain vps35, hits give low values 1.01 | locus YJL164C, strain tpk1, hits give low values 0.989 | locus YJL166W, strain qcr8, hits give low values 1.01 | locus YJL168C, strain set2, hits give low values 0.98 | locus YJL187C, strain SWE1 (second series), hits give low values 0.988 | locus YJL187C, strain SWE1, hits give low values 1.01 | locus YJR043C, strain POL32, hits give low values 0.998 | locus YJR066W, strain TOR1, hits give low values 0.954
